ASM inhibitor – inhibitors of human secretory acid sphingomyelinase; P17405; placental ASM, HMU-PC fluorogenic substrate, 60 min; hit rate 0.006% among 340,000; Potency, µM (series often up to 57.5 µM), hits mostly inhibitors; AID 504937
Target sequence (P17405 47-631 limits assumed): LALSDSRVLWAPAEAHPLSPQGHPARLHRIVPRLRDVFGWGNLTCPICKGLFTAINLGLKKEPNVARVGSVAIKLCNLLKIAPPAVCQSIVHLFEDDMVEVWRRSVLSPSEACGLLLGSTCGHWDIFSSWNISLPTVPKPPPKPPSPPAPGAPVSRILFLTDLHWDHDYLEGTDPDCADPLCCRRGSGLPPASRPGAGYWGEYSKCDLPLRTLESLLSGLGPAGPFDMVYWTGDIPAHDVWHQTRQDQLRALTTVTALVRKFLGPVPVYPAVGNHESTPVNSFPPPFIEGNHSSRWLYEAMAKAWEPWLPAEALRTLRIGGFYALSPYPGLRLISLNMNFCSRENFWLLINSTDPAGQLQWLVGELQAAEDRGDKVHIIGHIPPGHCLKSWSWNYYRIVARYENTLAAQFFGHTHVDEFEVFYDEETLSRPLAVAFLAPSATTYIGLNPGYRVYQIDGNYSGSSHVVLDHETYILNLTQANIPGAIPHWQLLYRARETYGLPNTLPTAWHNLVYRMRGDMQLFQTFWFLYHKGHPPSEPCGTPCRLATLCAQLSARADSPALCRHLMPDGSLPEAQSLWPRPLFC
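qHTS format. ASM enzyme prepared from human placenta hydrolyses the fluorogenic substrate HMU-PC0 (9 uM final) over 60 min at 37 °C after a 10 min compound preincubation.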
aSyn rescue – rescues yeast growth from alpha-synuclein toxicity; AID 652106; hit rate 0.14% among 370,000; Yeast expressing alpha-synuclein, growth rescue, BacTiter-Glo, 24 h; Potency, µM (titrated, usually from 46.1 µM), actives largely listed as activators; note: nearly all actives have a fitted effect of over 65% in size
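Rescue of yeast growth: cells expressing toxic alpha-synuclein, induced in galactose at OD600 0.02, incubated with compound 24 h at 30 C. ATP luminescence quantified growth; inhibitors of toxicity appear as activators.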
TDP43 rescue – rescues yeast growth from TDP-43 toxicity. AID 652104. Potency, µM (series often up to 46.1 µM), actives largely listed as activators. TDP-43 expressing yeast growth rescue, BacTiter-Glo, 24 h. hit rate 1.8% among 410,000; note: nearly all actives have a fitted effect of over 50% in size
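Cell-based yeast growth screen: TDP-43 expression induced in galactose, inoculum OD600=0.02 after raffinose pregrowth to mid-log. Read-out BacTiter-Glo luminescence at 24 hr, 30 deg C; inhibition of toxicity seen as signal increase.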
Rango release inh – inhibitors of RanGTP-induced Rango-importin beta complex dissociation | O95149+P62826 | Potency, µM (top dose mostly 46.1 µM) | hit rate 0.071% among 340,000 | Biochemical FRET Rango-importin beta, RanGTP-induced dissociation; calls by dose curve; note: nearly all actives have a fitted effect of over 45% in size
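Rango (0.1 uM)–importin beta (0.25 uM) complex; RanGTP-RCC1 trigger; 45 min RT; CFP/YFP FRET read.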
Abeta rescue – restores growth of yeast expressing A-beta42 peptide. AID 1347071. Potency, µM (titrated, usually from 46.1 µM), usual class: activators. hit rate 0.063% among 410,000. yeast expressing A-beta42, growth rescue, OD600, 48 h; response scale: 0% DMSO, 100% iron-clioquinol control; note: nearly all actives have a fitted effect of over 55% in size
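Yeast A-beta toxicity model in growth medium with pinned compounds, 48 h at 30 C; growth read as absorbance at 600 nm. Normalized to FeCl3/clioquinol equimolar mix (positive) and DMSO (negative).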
Rango-impB inh – inhibitors of Rango-importin beta complex formation; Rango CFP/YFP FRET sensor + importin beta, 45 min; Potency, µM (top dose mostly 92.2 µM); hit rate 0.031% among 340,000; AID 540263; calls by dose curve; note: nearly all actives have a fitted effect of over 15% in size
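FRET biosensor Rango (snurportin 1 IBB between N-terminal EYFP and C-terminal Cerulean), 50 nM in PBS/1 mM DTT/0.02% Tween-20/0.1% BSA, preincubated 5 min RT with compound; 0.125 microM importin beta added, 45 min RT, CFP/YFP FRET ratio read.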
A number is an active result; . = inactive; ? = inconclusive; / = not tested or not shown; ! = a repeat was not active; [ ] = remark or other dose. Only some compounds are listed: those with a hit (about 2% of all), similar ones and a draw of the others. Unless noted, calls come from the whole dose curve; as a rule, active = well fitted curve in the direction sought with a large enough effect; inconclusive = small, poorly fitted or top-dose-only effect, or another doubt; inactive = no such curve, though single readings can be large; an effect the other way counts as inactive or inconclusive.

SMILES	ASM inhibitor	aSyn rescue	TDP43 rescue	Rango release inh	Abeta rescue	Rango-impB inh
Cn1c(=O)c2nc(SCC(=O)Nc3cc(Cl)ccc3Cl)n(C)c2n(C)c1=O	/	/	.	/	.	/
Cc1ccccc1NC(=O)COC(=O)c1ccccc1OCC(=O)Nc1ccc(Br)cc1	/	.	/	/	/	/
Cc1ccc(S(=O)(=O)NCCc2ccccc2)cc1	.	.	?	.	.	.
CCOC(=O)C1CCCN(C(=O)c2ccc(NC(=O)c3nsc4ccccc34)cc2)C1 (stereo not given)	/	/	?	/	.	/
COc1ccc(-c2onc(C)c2C)cc1S(=O)(=O)N(C)Cc1ccco1	/	/	.	/	.	/
Clc1cccc(N2CCN(Cc3nnc(-c4ccccc4)o3)CC2)c1	.	.	11µM	.	.	.
CCC1CN(C(=O)Nc2ccc(C(=O)O)cc2)c2cc(Cl)ccc2O1 (stereo not given)	/	/	12.6µM	/	.	/
N#CC(CC(=O)c1ccc(F)cc1)c1ccc2c(c1)OCO2 (stereo not given)	.	.	11.2µM	.	.	.
CCOC(=O)Nc1cccc(OCC(=O)Nc2ccccc2OC)c1	.	.	16µM	.	.	.
COc1ccc(-c2nc3c4ccccc4ccn3c2Cc2ccccc2)cc1OC	/	.	.	/	.	/
Cc1nc(NC(=O)C(C)(C)C)sc1-c1nc(N)sc1-n1cc(-c2ccccc2)nn1	/	.	.	/	.	/
CCn1c(-c2cccc(Br)c2)n[nH]c1=S	.	.	20µM	.	.	.
CCN(CC)c1nc(NC2CCN(C)CC2)c2cc(OC)c(OC)cc2n1	/	.	/	/	/	/
CCn1c(/C=C/c2ccccc2)nc2ccccc2c1=O	.	.	35µM	.	.	.
O=C(Nc1ccc(Oc2ccccc2)cc1)C1CC1	.	.	5.6µM	.	.	.
COc1ccc(-c2nn3c(=O)cc(CN4CCN(C(=O)Nc5cc(C)ccc5C)CC4)nc3s2)cc1	/	/	.	/	.	/
O=C(CSCc1ccc(F)cc1)N1CCN(c2ccc(Cl)cc2)CC1	/	/	17.8µM	/	.	/
O=C(N/N=C\C=C\c1ccco1)C1COc2ccccc2O1 (stereo not given)	.	.	14µM	.	.	.
Cc1cc(Cl)c2oc(C(=O)N3CCN(C(=O)c4ccco4)CC3)c(C)c2c1	.	.	22µM	.	.	.
Brc1ccc(Oc2nsnc2N2CCOCC2)cc1	.	.	11.2µM	.	.	.
Cc1ccc(C2=NNC(=O)C(c3ccc(Cl)cc3)C2)cc1 (stereo not given)	.	.	22.4µM	.	.	.
COc1cccc(CNC(=O)c2cc(C)nc3c2c(C)nn3-c2ccc(C)cc2)c1	/	/	.[9.22 µM]	/	.	/
CCOc1ccccc1/C=N/OCC(=O)NCc1ccc(F)cc1	.	.	22µM	.	.	.
CCOc1cc(C)c(Cl)cc1S(=O)(=O)NCc1ccc2c(c1)OCO2	.	.	14µM	.	.	.
O=C(C1COc2ccccc2O1)N1CCN(c2ccccc2)CC1 (stereo not given)	.	.	25.1µM	.	?	.
SMILES	ASM inhibitor	aSyn rescue	TDP43 rescue	Rango release inh	Abeta rescue	Rango-impB inh
CSc1ccccc1NC(=O)c1cc(C(C)C)on1	.	.	11µM	.	.	.
CCOc1cc(-c2cc(-c3ccc(N)cc3)nc(N)c2C#N)ccc1O	.	.	16µM	?	.	?
COc1ccc(OC)c(CNC(=O)c2ccc(N3Cc4ccccc4Oc4ncccc43)s2)c1	/	/	.	/	.	/
O=C(NC(=S)Nc1ccccc1N1CCCC1)c1cccc(F)c1	.	.	.	.	7.9µM	.
Nc1[nH]c(=O)nc2c1ncn2C1OC(CO)C(O)C1O (stereo not given)	/	.	/	/	/	/
COc1ccccc1-c1noc2ncnc(Nc3cccc(C)c3C)c12	.	.	18µM	.	.	.
Fc1ccc(-c2nc3c4ccccc4ccn3c2Cc2cccc(Cl)c2)cc1	/	.	14.1µM	/	.	/
CC(C)(C)c1csc(NNC(=O)c2ccc(Cl)cc2)n1	.	18µM	.	.	.	.
Cc1cc(NC(=O)N2CCC(CN3CCCCCC3)CC2)ccc1Br	/	/	.	/	.	/
COc1ccc(Cl)cc1C1=CC(=O)C[C@H](c2ccc(F)cc2)C1	.	.	13µM	.	.	.
Cc1ccc(CN2CCN(C3CCN(C(=O)OC(C)(C)C)CC3)C(=O)C2=O)cc1	/	/	.	/	.	/
O=C(CSc1nc(=O)n2ccccc2n1)N1CCC(Cc2ccccc2)CC1	.	.	20µM	.	.	.
CCn1c(-c2ccc3ncccc3c2)n[nH]c1=S	.	/	.	.	.	.
O=C(c1ccc(COc2ccc(Cl)cc2Cl)o1)N1CCCC1	.	.	13µM	.	.	.
CCCCNc1c(-c2ccc(OC)c(SC3CCCCC3)c2)nc2ccc(C)cn12	.	.	.	?	.	?
CCCn1c2ccccc2c2cnn(CC(=O)Nc3cc(OC)c(OC)c(OC)c3)c(=O)c21	/	/	.	/	.	/
Cn1cnc([N+](=O)[O-])c1S(=O)(=O)Nc1ccccc1	.	.	.	.	.	.
CCOc1ccc(C(=O)Nc2ccccc2CC)cc1[N+](=O)[O-]	.	.	28µM	.	?	.
Cc1cccc(C(=O)N2CCc3cc(CNC(=O)c4ccnn4C)ccc32)c1	/	/	.	/	.	/
COC(=O)c1ccc(N=Nc2ccccc2)cc1	.	.	15.8µM	.	.	.
Cc1cccc(-c2nc3scc(CCNC(=O)c4ccccc4Cl)n3n2)c1	/	/	.[9.22 µM]	/	.	/
Cc1ccc2nc(SCC(=O)N3CCC(Cc4ccccc4)CC3)nc(=O)n2c1	.	.	.	.	.	.
COc1ccc(N2CCN(C(=O)c3ccc(COc4ccc([N+](=O)[O-])cc4)o3)CC2)cc1	.	.	11µM	.	.	.
COc1ccc(NC(=O)C2Cc3c(-c4ccccc4Oc4ccccc4)ccnc3O2)cn1 (stereo not given)	/	.	?	/	.	/
c1ccc(-c2nn3c(C4CCCCC4)nnc3s2)nc1	.	.	.	.	.	.
SMILES	ASM inhibitor	aSyn rescue	TDP43 rescue	Rango release inh	Abeta rescue	Rango-impB inh
CC(=O)c1c(C)nc2ccccc2c1N	.	.	.	.	.	.
COc1cccc(COC(=O)c2nn(-c3ccccc3)nc2N)c1	.	.	35µM!	.	.	.
O=C(Nc1ccccc1Oc1ccccc1)c1cccc([N+](=O)[O-])c1	.	?	14.1µM	.	.	.
CCC(C)Sc1ccc(-c2nc3ccc(C)cn3c2NCc2ccccc2)cc1OC (stereo not given)	.	.	.	?	.	?
Cc1cc(/C=C2\C=Cc3ccccc32)cc(C)c1N	/	.	/	/	/	/
CCn1c(SCC(=O)O)nc2ccccc21	.	.	.	.	.	.
CCOC(=O)Cn1c(=O)n(Cc2ccco2)c(=O)c2ccc(C(=O)NC3CCCC3)cc21	.	0.56µM	.	.	.	.
